# Source: the supplement of paper PMC4022240
# ± gives the standard deviation.
# T1: HaloTag-ATRX ADD domain (163-292)
# T1 chain: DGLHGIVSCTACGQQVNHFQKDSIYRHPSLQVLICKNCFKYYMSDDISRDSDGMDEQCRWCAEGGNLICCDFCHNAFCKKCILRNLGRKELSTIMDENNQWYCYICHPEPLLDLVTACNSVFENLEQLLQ
# Key:
# Experiment in all cases: peptide microarray binding signal (635 nm), min-max normalized on array (fraction of array maximum); higher = stronger binding
# Details in all cases: peptide region: H2B 7-19
# [1] = target: T1, HaloTag-ATRX ADD domain (163-292)
# Description: (§1)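 Histone 13-mer peptides were synthesized as cellulose conjugates with a C-terminal 20-atom PEG linker and printed in triplicate on nitrocellulose. The sequence given is the unmodified backbone; PTMs (Kme1/2/3, Kac, Sph/Tph, Rme/Rme2a/Rme2s, Rcit) are listed in the label and the 'peptide modifications' condition. Slides were probed at 4 °C for 1 h with biotin-labelled (HQ)5-HaloTag reader fusions (ATRX-ADD, ING2-PHD) then streptavidin-Alexa647, or with rabbit histone antibodies then anti-rabbit Alexa647. The mean 635 nm signal of the triplicate spots was scaled 0-1 between the lowest and highest values on each array.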
# [2] = target: HaloTag-ING2 PHD (mouse Ing2 200-280)
# Description: as §1
# [3] = target: anti-H3K4me3 antibody ab8580
# Description: as §1
# [4] = target: anti-H3K9me3 antibody ab8898
# Description: as §1
# [5] = peptide modifications: H2BK12ac H2BK15ac, binder concentration: 1:2,000 dilution
# [6] = peptide modifications: H2BK12ac H2BK15ac, binder concentration: 1:10,000 dilution
# [7] = peptide modifications: H2BS14ph, binder concentration: 1:2,000 dilution
# [8] = peptide modifications: H2BS14ph, binder concentration: 1:10,000 dilution
# [9] = peptide modifications: H2BK12ac H2BK15ac H2BK16ac, binder concentration: 1:2,000 dilution
# [10] = peptide modifications: H2BK12ac H2BK15ac H2BK16ac, binder concentration: 1:10,000 dilution
# [11] = peptide modifications: H2BK12ac H2BK16ac, binder concentration: 1:2,000 dilution
# [12] = peptide modifications: H2BK12ac H2BK16ac, binder concentration: 1:10,000 dilution
# [13] = peptide modifications: H2BK11ac H2BS14ph H2BK15ac, binder concentration: 1:2,000 dilution
# [14] = peptide modifications: H2BK11ac H2BS14ph H2BK15ac, binder concentration: 1:10,000 dilution
# [15] = peptide modifications: H2BK12ac H2BS14ph H2BK15ac, binder concentration: 1:2,000 dilution
# [16] = peptide modifications: H2BK12ac H2BS14ph H2BK15ac, binder concentration: 1:10,000 dilution
# [17] = peptide modifications: H2BK11ac H2BK12ac, binder concentration: 1:2,000 dilution
# [18] = peptide modifications: H2BK11ac H2BK12ac, binder concentration: 1:10,000 dilution
# [19] = peptide modifications: H2BK11ac H2BS14ph H2BK16ac, binder concentration: 1:2,000 dilution
# [20] = peptide modifications: H2BK11ac H2BS14ph H2BK16ac, binder concentration: 1:10,000 dilution
# [21] = peptide modifications: H2BK11ac H2BK16ac, binder concentration: 1:2,000 dilution
# [22] = peptide modifications: H2BK11ac H2BK16ac, binder concentration: 1:10,000 dilution
# [23] = peptide modifications: H2BS14ph H2BK15ac H2BK16ac, binder concentration: 1:2,000 dilution
# [24] = peptide modifications: H2BS14ph H2BK15ac H2BK16ac, binder concentration: 1:10,000 dilution
binder,measurement,setting,value
APAPKKGSKKAVT [H2B 7-19 A P A P K Kac G S Kac K A V T],peptide microarray binding signal,"[1]; peptide modifications: H2BK12ac H2BK15ac, binder concentration: 50 nM",0.00342 ± 5.6e-05
same,peptide microarray binding signal,"[1]; peptide modifications: H2BK12ac H2BK15ac, binder concentration: 500 nM",0.00938 ± 0.0002
same,peptide microarray binding signal,"[2]; peptide modifications: H2BK12ac H2BK15ac, binder concentration: 10 nM",0.00609 ± 0.00019
same,peptide microarray binding signal,"[2]; peptide modifications: H2BK12ac H2BK15ac, binder concentration: 100 nM",0.00503 ± 0.00011
same,peptide microarray binding signal,[3]; [5],0.00285 ± 0.0017
same,peptide microarray binding signal,[3]; [6],0.0012 ± 3.2e-05
same,peptide microarray binding signal,[4]; [5],0.000966 ± 7.9e-05
same,peptide microarray binding signal,[4]; [6],0.000923 ± 9.6e-06
APAPKKGSKKAVT [H2B 7-19 A P A P K K G Sph K K A V T],peptide microarray binding signal,"[1]; peptide modifications: H2BS14ph, binder concentration: 50 nM",0.00226 ± 0.00011
same,peptide microarray binding signal,"[1]; peptide modifications: H2BS14ph, binder concentration: 500 nM",0.00381 ± 2.8e-05
same,peptide microarray binding signal,"[2]; peptide modifications: H2BS14ph, binder concentration: 10 nM",0.00263 ± 3.9e-05
same,peptide microarray binding signal,"[2]; peptide modifications: H2BS14ph, binder concentration: 100 nM",0.00163 ± 1.7e-05
same,peptide microarray binding signal,[3]; [7],0.000302 ± 3.1e-06
same,peptide microarray binding signal,[3]; [8],0.000799 ± 1.7e-05
same,peptide microarray binding signal,[4]; [7],0.000438 ± 3.5e-05
same,peptide microarray binding signal,[4]; [8],0.00075 ± 4e-05
APAPKKGSKKAVT [H2B 7-19 A P A P K Kac G S Kac Kac A V T],peptide microarray binding signal,"[1]; peptide modifications: H2BK12ac H2BK15ac H2BK16ac, binder concentration: 50 nM",0.00505 ± 0.00068
same,peptide microarray binding signal,"[1]; peptide modifications: H2BK12ac H2BK15ac H2BK16ac, binder concentration: 500 nM",0.00719 ± 0.0027
same,peptide microarray binding signal,"[2]; peptide modifications: H2BK12ac H2BK15ac H2BK16ac, binder concentration: 10 nM",0.00621 ± 0.0005
same,peptide microarray binding signal,"[2]; peptide modifications: H2BK12ac H2BK15ac H2BK16ac, binder concentration: 100 nM",0.00631 ± 0.00038
same,peptide microarray binding signal,[3]; [9],0.00068 ± 9e-05
same,peptide microarray binding signal,[3]; [10],0.001541 ± 1.5e-05
same,peptide microarray binding signal,[4]; [9],0.00104 ± 4.9e-05
same,peptide microarray binding signal,[4]; [10],0.00133 ± 4e-05
APAPKKGSKKAVT [H2B 7-19 A P A P K Kac G S K Kac A V T],peptide microarray binding signal,"[1]; peptide modifications: H2BK12ac H2BK16ac, binder concentration: 50 nM",0.0107 ± 0.00094
same,peptide microarray binding signal,"[1]; peptide modifications: H2BK12ac H2BK16ac, binder concentration: 500 nM",0.00552 ± 0.0027
same,peptide microarray binding signal,"[2]; peptide modifications: H2BK12ac H2BK16ac, binder concentration: 10 nM",0.00734 ± 0.00071
same,peptide microarray binding signal,"[2]; peptide modifications: H2BK12ac H2BK16ac, binder concentration: 100 nM",0.0104 ± 0.0012
same,peptide microarray binding signal,[3]; [11],0.000302 ± 2.2e-05
same,peptide microarray binding signal,[3]; [12],0.0016 ± 0.00014
same,peptide microarray binding signal,[4]; [11],0.00136 ± 0.00029
same,peptide microarray binding signal,[4]; [12],0.00127 ± 8.9e-05
APAPKKGSKKAVT [H2B 7-19 A P A P Kac K G Sph Kac K A V T],peptide microarray binding signal,"[1]; peptide modifications: H2BK11ac H2BS14ph H2BK15ac, binder concentration: 50 nM",0.00176 ± 7.1e-05
same,peptide microarray binding signal,"[1]; peptide modifications: H2BK11ac H2BS14ph H2BK15ac, binder concentration: 500 nM",0.00238 ± 7.9e-05
same,peptide microarray binding signal,"[2]; peptide modifications: H2BK11ac H2BS14ph H2BK15ac, binder concentration: 10 nM",0.00286 ± 8.4e-05
same,peptide microarray binding signal,"[2]; peptide modifications: H2BK11ac H2BS14ph H2BK15ac, binder concentration: 100 nM",0.00149 ± 3.1e-05
same,peptide microarray binding signal,[3]; [13],0.00157 ± 4.2e-05
same,peptide microarray binding signal,[3]; [14],0.000742 ± 1.3e-05
same,peptide microarray binding signal,[4]; [13],0.000393 ± 1e-05
same,peptide microarray binding signal,[4]; [14],0.000692 ± 7.3e-06
APAPKKGSKKAVT [H2B 7-19 A P A P K Kac G Sph Kac K A V T],peptide microarray binding signal,"[1]; peptide modifications: H2BK12ac H2BS14ph H2BK15ac, binder concentration: 50 nM",0.00266 ± 0.00014
same,peptide microarray binding signal,"[1]; peptide modifications: H2BK12ac H2BS14ph H2BK15ac, binder concentration: 500 nM",0.00105 ± 0.00012
same,peptide microarray binding signal,"[2]; peptide modifications: H2BK12ac H2BS14ph H2BK15ac, binder concentration: 10 nM",0.00221 ± 5.8e-05
same,peptide microarray binding signal,"[2]; peptide modifications: H2BK12ac H2BS14ph H2BK15ac, binder concentration: 100 nM",0.00241 ± 8e-05
same,peptide microarray binding signal,[3]; [15],7.55e-05 ± 1.7e-06
same,peptide microarray binding signal,[3]; [16],0.000571 ± 1.1e-05
same,peptide microarray binding signal,[4]; [15],0.000362 ± 1.3e-05
same,peptide microarray binding signal,[4]; [16],0.00075 ± 2.1e-05
APAPKKGSKKAVT [H2B 7-19 A P A P Kac Kac G S K K A V T],peptide microarray binding signal,"[1]; peptide modifications: H2BK11ac H2BK12ac, binder concentration: 50 nM",0.00411 ± 0.00015
same,peptide microarray binding signal,"[1]; peptide modifications: H2BK11ac H2BK12ac, binder concentration: 500 nM",0.0031 ± 0.001
same,peptide microarray binding signal,"[2]; peptide modifications: H2BK11ac H2BK12ac, binder concentration: 10 nM",0.00603 ± 0.00082
same,peptide microarray binding signal,"[2]; peptide modifications: H2BK11ac H2BK12ac, binder concentration: 100 nM",0.00822 ± 0.001
same,peptide microarray binding signal,[3]; [17],0.000245 ± 2.6e-06
same,peptide microarray binding signal,[3]; [18],0.000913 ± 1.6e-05
same,peptide microarray binding signal,[4]; [17],0.000906 ± 4.5e-05
same,peptide microarray binding signal,[4]; [18],0.00127 ± 1.3e-05
APAPKKGSKKAVT [H2B 7-19 A P A P Kac K G Sph K Kac A V T],peptide microarray binding signal,"[1]; peptide modifications: H2BK11ac H2BS14ph H2BK16ac, binder concentration: 50 nM",0.00207 ± 8.4e-05
same,peptide microarray binding signal,"[1]; peptide modifications: H2BK11ac H2BS14ph H2BK16ac, binder concentration: 500 nM",0.00281 ± 2.2e-05
same,peptide microarray binding signal,"[2]; peptide modifications: H2BK11ac H2BS14ph H2BK16ac, binder concentration: 10 nM",0.00227 ± 3.4e-05
same,peptide microarray binding signal,"[2]; peptide modifications: H2BK11ac H2BS14ph H2BK16ac, binder concentration: 100 nM",0.00128 ± 1.3e-05
same,peptide microarray binding signal,[3]; [19],0.000396 ± 1.2e-05
same,peptide microarray binding signal,[3]; [20],0.000514 ± 5.5e-06
same,peptide microarray binding signal,[4]; [19],0.000242 ± 6.7e-06
same,peptide microarray binding signal,[4]; [20],0.000461 ± 8.7e-06
APAPKKGSKKAVT [H2B 7-19 A P A P Kac K G S K Kac A V T],peptide microarray binding signal,"[1]; peptide modifications: H2BK11ac H2BK16ac, binder concentration: 50 nM",0.00401 ± 5.5e-05
same,peptide microarray binding signal,"[1]; peptide modifications: H2BK11ac H2BK16ac, binder concentration: 500 nM",0.0108 ± 0.00051
same,peptide microarray binding signal,"[2]; peptide modifications: H2BK11ac H2BK16ac, binder concentration: 10 nM",0.00788 ± 0.0021
same,peptide microarray binding signal,"[2]; peptide modifications: H2BK11ac H2BK16ac, binder concentration: 100 nM",0.00751 ± 0.00032
same,peptide microarray binding signal,[3]; [21],0.00815 ± 0.00023
same,peptide microarray binding signal,[3]; [22],0.00108 ± 1.9e-05
same,peptide microarray binding signal,[4]; [21],0.00178 ± 9e-05
same,peptide microarray binding signal,[4]; [22],0.00133 ± 4.6e-05
APAPKKGSKKAVT [H2B 7-19 A P A P K K G Sph Kac Kac A V T],peptide microarray binding signal,"[1]; peptide modifications: H2BS14ph H2BK15ac H2BK16ac, binder concentration: 50 nM",0.00307 ± 0.00018
same,peptide microarray binding signal,"[1]; peptide modifications: H2BS14ph H2BK15ac H2BK16ac, binder concentration: 500 nM",0.00848 ± 0.00083
same,peptide microarray binding signal,"[2]; peptide modifications: H2BS14ph H2BK15ac H2BK16ac, binder concentration: 10 nM",0.00525 ± 0.00091
same,peptide microarray binding signal,"[2]; peptide modifications: H2BS14ph H2BK15ac H2BK16ac, binder concentration: 100 nM",0.00312 ± 7.5e-05
same,peptide microarray binding signal,[3]; [23],0.00427 ± 0.00019
same,peptide microarray binding signal,[3]; [24],0.00108
same,peptide microarray binding signal,[4]; [23],0.000876 ± 3.2e-05
same,peptide microarray binding signal,[4]; [24],0.00104 ± 1.1e-05
